Assay in all cases: NCI-60 one-dose screen, 48 h (100 = growth as untreated, 0 = no growth, -100 = all killed)
In one assay the test system is NCI-H23 lung. Particulars: 10 µM unless noted.
The subject of the next assay is NCI-H226 lung. The note with it: 10 µM unless noted.
For another assay, the system named is NCI-H322M lung. The note with it: 10 µM unless noted.
The next assay concerns HOP-62 NSCLC. The note with it: 10 µM unless noted.
The next assay deals with NCI-H460 lung. Particulars: 10 µM unless noted.
The subject of another assay is HOP-92 NSCLC. The note with it: 10 µM unless noted.
In the next assay the test system is NCI-H522 lung. Particulars: 10 µM unless noted.
A further assay concerns A549/ATCC NSCLC. Particulars: 10 µM unless noted.
The subject of the next assay is 786-0 renal. The note with it: 10 µM unless noted.
In a further assay the test system is COLO 205 colon. Particulars: 10 µM unless noted.
In the next assay the test system is DU-145 prostate. Particulars: 10 µM unless noted.
The subject of another assay is K-562 leukemia. Particulars: 10 µM unless noted.
Another assay has as its system MALME-3M melanoma. Particulars: 10 µM unless noted.
Another assay has as its system MDA-MB-231 breast. Particulars: 10 µM unless noted.
Another assay has as its system RXF 393 renal. The note with it: 10 µM unless noted.
For another assay, the system named is SF-268 CNS. The note with it: 10 µM unless noted.
A further assay has as its system SF-295 CNS. Particulars: 10 µM unless noted.
The subject of the next assay is SF-539 CNS. The note with it: 10 µM unless noted.
For another assay, the system named is UACC-257 melanoma. Particulars: 10 µM.
The test system of the next assay is M14 melanoma. The note with it: 10 µM unless noted.

The panel holds about 83,000 compounds, 20% with a hit somewhere; the sample as a whole holds those more often.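 How to read the values: 0–100, growth inhibition (40 = 60% inhibited); 0, no net growth; -100 to 0, cell death (-40 = 40% of starting cells died; -100 = all dead).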 Values without a mark were called inactive. Active and inactive are the calls of the source. The calls were made as follows: active = growth percent below 10; inactive = the rest.

In the case of `CN1C(=O)/C(=C/C=C/c2ccco2)SC1=S`, the growth is 75.7% with NCI-H23 lung; 70.1% in the assay on NCI-H226 lung; 88.8% in the assay with NCI-H322M lung; 93.8% in the assay with HOP-62 NSCLC; 99.1% in the assay with NCI-H460 lung; 98.9% in the assay on HOP-92 NSCLC. For the same compound, the growth in the assay with NCI-H522 lung is 71.3%; in the assay with A549/ATCC NSCLC, 72%; with 786-0 renal, 84.9%; in the assay on COLO 205 colon it was 94.3%; with DU-145 prostate, 101%; with K-562 leukemia, 77.7%. The growth is 36% in the assay with MALME-3M melanoma; 86.8% with MDA-MB-231 breast; -20.9% (active) with RXF 393 renal; 91.2% with SF-268 CNS; 101% in the assay on SF-295 CNS; 84.7% in the assay on SF-539 CNS. Further, the growth with UACC-257 melanoma is 88.1%; with M14 melanoma, 45%.
On to `Cc1ccc(-c2cc3nc(C(Cl)Cl)nc(-c4ccccc4)n3n2)cc1`, for which the growth in the assay with NCI-H23 lung is 95.4%; with NCI-H226 lung, 103%; with NCI-H322M lung it was 74.3%; in the assay on HOP-62 NSCLC, 73.6%; in the assay with NCI-H460 lung, 46.9%; in the assay with HOP-92 NSCLC it was 94.9%. The growth in the assay on NCI-H522 lung was 98.1%; in the assay on A549/ATCC NSCLC, 77.5%; in the assay on 786-0 renal it was 94.4%; in the assay on COLO 205 colon, 54.3%; in the assay on DU-145 prostate it was 2.08% (active); in the assay with K-562 leukemia it was 90.4%. Also, the growth is 122% in the assay with MALME-3M melanoma; 79.7% in the assay with MDA-MB-231 breast; 70.4% in the assay on RXF 393 renal; 89% in the assay with SF-268 CNS; 79.8% in the assay on SF-295 CNS; 90.8% with SF-539 CNS. Besides, the growth in the assay on UACC-257 melanoma and in the assay on M14 melanoma was 112% in each case.
As to `COc1ccc(C2C(C#N)=C(N)Oc3c2sc2ccc(C)cc32)cc1` (stereo not given), the growth with NCI-H23 lung is 43.7%; with NCI-H226 lung it was 34.9%; in the assay on NCI-H322M lung it was 71.8%; in the assay with HOP-62 NSCLC, 30.1%; in the assay on NCI-H460 lung it was 15.2%; with HOP-92 NSCLC, 72.1%. Further, the growth in the assay with NCI-H522 lung was -34.3% (active); in the assay on A549/ATCC NSCLC it was 45.6%; in the assay on 786-0 renal, 42%; with COLO 205 colon, 36.8%; with DU-145 prostate, 36.3%; in the assay on K-562 leukemia it was 18.2%. Moreover, the growth in the assay on MALME-3M melanoma is 50%; in the assay on MDA-MB-231 breast, 42.2%; in the assay on RXF 393 renal it was -7.62% (active); with SF-268 CNS, 44.7%; in the assay on SF-295 CNS, 9.1% (active); in the assay on SF-539 CNS, 21%. Moreover, the figures for the growth in the assay on UACC-257 melanoma and in the assay with M14 melanoma were 57.1% and 20.9%, respectively.
`CN(C)C(=O)C1=NC(CO)C(=O)N(c2ccc(Cl)cc2)N1` (stereo not given): the growth was 104% in the assay on NCI-H23 lung; 105% in the assay on NCI-H226 lung; 98.6% in the assay with NCI-H322M lung; 98.9% in the assay on HOP-62 NSCLC; 104% in the assay on NCI-H460 lung; 91.4% in the assay on HOP-92 NSCLC. The growth with NCI-H522 lung was 97.1%; in the assay with A549/ATCC NSCLC it was 99%; in the assay on 786-0 renal it was 93.9%; with COLO 205 colon it was 105%; in the assay with DU-145 prostate it was 107%; with K-562 leukemia, 109%. In addition, the growth is 101% with MALME-3M melanoma; 97.9% with MDA-MB-231 breast; 120% with RXF 393 renal; 97.8% with SF-268 CNS; 103% with SF-295 CNS; 95.8% in the assay with SF-539 CNS. Further, the values for the growth in the assay on UACC-257 melanoma and in the assay with M14 melanoma were 107% and 92.8%, respectively.
As for `COc1cc(/C=N/n2cnc3oc(-c4ccccc4)cc3c2=N)cc(CN2CCOCC2)c1O`, the growth was 73% with NCI-H23 lung; 62.4% in the assay with NCI-H226 lung; 97.5% in the assay with NCI-H322M lung; 74.2% in the assay on HOP-62 NSCLC; 89.8% with NCI-H460 lung; 63.3% in the assay on HOP-92 NSCLC. The growth was 61.1% in the assay with NCI-H522 lung; 80.1% in the assay on A549/ATCC NSCLC; 45.6% with 786-0 renal; 82.4% in the assay on COLO 205 colon; 89.3% with DU-145 prostate; 5.46% (active) with K-562 leukemia. In addition, the growth in the assay on MALME-3M melanoma was 66.4%; in the assay with MDA-MB-231 breast, 51.4%; with RXF 393 renal it was -18.4% (active); in the assay on SF-268 CNS, 72.4%; in the assay with SF-295 CNS, 68.1%; in the assay on SF-539 CNS it was 60.9%. Moreover, the growth in the assay on UACC-257 melanoma was 110%; in the assay with M14 melanoma it was 73%.
For the compound `O=C1[C@H]2Cc3c([nH]c4ccccc34)[C@H](c3ccc(Cl)cc3)N2C(=O)CN1C1CCN(Cc2c(Cl)cccc2Cl)CC1`, the growth in the assay on NCI-H23 lung was 86.5%; with NCI-H226 lung it was 72.5%; with NCI-H322M lung, 96.9%; in the assay with HOP-62 NSCLC it was 80.1%; with NCI-H460 lung, 68%; in the assay with HOP-92 NSCLC, 55.1%. The growth is 75.3% in the assay with NCI-H522 lung; 66.9% in the assay on A549/ATCC NSCLC; 66% in the assay on 786-0 renal; 54.8% in the assay on COLO 205 colon; 76.9% in the assay on DU-145 prostate; 6.9% (active) in the assay with K-562 leukemia. In addition, the growth was 79.6% with MALME-3M melanoma; 72.5% in the assay on MDA-MB-231 breast; 53.9% in the assay with RXF 393 renal; 64.2% in the assay on SF-268 CNS; 86.8% in the assay on SF-295 CNS; 75.2% with SF-539 CNS. Moreover, the growth in the assay with UACC-257 melanoma is 101%; in the assay with M14 melanoma, 71.5%.
For the compound `CN(c1ccc(F)cc1)S(=O)(=O)c1ccc(-c2cnc(C3CC3)o2)cc1`, the growth with NCI-H23 lung was 30.5%; in the assay with NCI-H226 lung, 60.5%; with NCI-H322M lung it was 45.6%; with HOP-62 NSCLC, 44.1%; in the assay on NCI-H460 lung, 17.2%; with HOP-92 NSCLC it was 81.1%. The growth was 25.6% with NCI-H522 lung; 31.1% in the assay with A549/ATCC NSCLC; 50.3% in the assay on 786-0 renal; 6.42% (active) with COLO 205 colon; 23.5% in the assay on DU-145 prostate; 10.3% with K-562 leukemia. For the same compound, the growth with MALME-3M melanoma was 65.3%; in the assay with MDA-MB-231 breast, 28.4%; in the assay on RXF 393 renal it was -8.88% (active); with SF-268 CNS, 64.2%; with SF-295 CNS it was -12.9% (active); in the assay with SF-539 CNS it was 4.96% (active). Further, the growth was 70.9% with UACC-257 melanoma and 14.6% in the assay on M14 melanoma.
`C#C[C@]1(O)CC[C@H]2[C@@H]3CC=C4c5sc(Nc6cc(Cl)ccn6)nc5CC[C@]4(C)[C@H]3CC[C@@]21C`: the growth with NCI-H23 lung is 35.4%; in the assay with NCI-H226 lung, 22.9%; in the assay on NCI-H322M lung it was 59.3%; in the assay on HOP-62 NSCLC it was 14.1%; in the assay on NCI-H460 lung, 13.5%; in the assay on HOP-92 NSCLC it was 18.4%. Besides, the growth in the assay on NCI-H522 lung was 30.2%; in the assay with A549/ATCC NSCLC, 37.5%; in the assay on 786-0 renal it was -70.8% (active); with COLO 205 colon it was 21.2%; in the assay with DU-145 prostate it was 42.5%; in the assay with K-562 leukemia it was 7.33% (active). The growth with MALME-3M melanoma was -21.9% (active); in the assay on MDA-MB-231 breast it was 32.6%; in the assay on RXF 393 renal, -52.8% (active); in the assay on SF-268 CNS, 10.7%; with SF-295 CNS, -68.7% (active); in the assay with SF-539 CNS, -53.2% (active). The values for the growth with UACC-257 melanoma and in the assay with M14 melanoma were -35.3% (active) and -51.8% (active), respectively.

The record behind these values is PubChem BioAssay (NCI).
